Screening data: PubChem BioAssay, The Scripps Research Institute Molecular Screening Center
GPR151 activ: activators of human GPR151, primary screen, cell-based, PathHunter beta-arrestin, luminescence | G-protein coupled receptor 151 (Homo sapiens), Q8TDV0 | hit rate 1% among 650,000 | activation, % at 11.2 µM | PathHunter beta-arrestin GPR151 cells; in the data active = activation above about 4.9%
Target sequence (Q8TDV0 whole entry, looked up): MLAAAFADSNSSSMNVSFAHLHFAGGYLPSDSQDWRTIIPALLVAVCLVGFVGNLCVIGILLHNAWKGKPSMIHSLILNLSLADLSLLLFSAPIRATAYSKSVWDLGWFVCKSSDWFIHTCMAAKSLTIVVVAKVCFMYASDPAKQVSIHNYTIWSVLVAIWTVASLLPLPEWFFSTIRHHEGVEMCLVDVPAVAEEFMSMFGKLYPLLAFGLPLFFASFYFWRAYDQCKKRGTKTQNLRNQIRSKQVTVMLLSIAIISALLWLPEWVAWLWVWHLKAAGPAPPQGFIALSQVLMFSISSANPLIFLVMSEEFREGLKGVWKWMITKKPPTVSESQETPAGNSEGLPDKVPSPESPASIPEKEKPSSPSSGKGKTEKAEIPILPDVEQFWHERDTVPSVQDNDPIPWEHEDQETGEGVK
TEAD-YAP inh: TEAD-YAP interaction inhibition, primary screen, TEAD-YAP interaction inhibitor project, luminescence, HEK-TIYL cells | TEAD-Gal4/YAP UAS-luciferase luminescence | inhibition, % at 9.12 µM | hit rate 1.4% among 640,000 | AID 1259422, 2018; in the data active = inhibition above about 32%
MITF primary: MITF inhibitors, primary screen, biochemical, AlphaScreen, human; AlphaScreen MITF homodimerization, bead proximity signal; hit rate 0.91% among 650,000; Microphthalmia-associated transcription factor (Homo sapiens), O75030; inhibition, % at 2.6 µM; AID 1259374, 2018; in the data active = inhibition above about 50%
FBW7 act: FBW7 E3 ligase activators, primary screen, biochemical, AlphaScreen, human; F-box/WD repeat-containing protein 7 (Homo sapiens), Q969H0; AlphaScreen FBW7–phospho-cyclin E peptide binding, activator screen; normalized activity (activation), % at 26.1 µM; hit rate 0.13% among 650,000; in the data active = normalized activity above about 1.9%;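 also: purified mutant Fbw7 with reduced substrate affinity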
Numbers stand for hits. Only some compounds are listed: those with a hit (about 3.4% of all), similar ones and a draw of the others.

`Nc1nc2ccccc2n1C(=O)c1ccccc1` gave GPR151 activ inactive, TEAD-YAP inh 52, MITF primary inactive and FBW7 act inactive.
Screening CNC(=O)c1ccc(-c2ccc(SC)cc2)nc1NCC1CC1 returned GPR151 activ inactive, TEAD-YAP inh inactive, MITF primary inactive and FBW7 act inactive.
For Nc1ccc(-c2nc3ccc(C(=O)O)cc3[nH]2)cc1 the results were GPR151 activ inactive, TEAD-YAP inh 36, MITF primary inactive and FBW7 act inactive.
O=[N+]([O-])c1ccc(Oc2ccccc2O)c2c1no[n+]2[O-] was read as GPR151 activ inactive, TEAD-YAP inh inactive, MITF primary 66 and FBW7 act inactive.
`COc1ccc(NC(=O)N(Cc2nnc3n2CCCCC3)c2cccc(C)c2)cc1` gave GPR151 activ inactive, TEAD-YAP inh inactive, MITF primary inactive and FBW7 act inactive.
Cc1ccc(C23CC4CC(C2)CC(c2csc(NC(=O)c5ccc(-c6ccccc6)cc5)n2)(C4)C3)cc1 was read as GPR151 activ inactive, TEAD-YAP inh inactive, MITF primary inactive and FBW7 act inactive.
`O=C(COc1ccc(F)cc1)Oc1coc(CSc2ncccn2)cc1=O` gave GPR151 activ inactive, TEAD-YAP inh inactive, MITF primary inactive and FBW7 act inactive.
Screening OC1CCCN(c2ncn(-c3ccc(Nc4nccc(-c5cccc(N6CCOCC6)c5)n4)cc3)n2)C1 (configuration not stated) returned GPR151 activ inactive, TEAD-YAP inh 83, MITF primary inactive and FBW7 act inactive.
`Cc1c(/C=C/C(=O)c2ccc(O)cc2)cnn1C` gave GPR151 activ inactive, TEAD-YAP inh 50.5, MITF primary inactive and FBW7 act inactive.
Screening COc1ccc2cc(-c3nc4ccccc4[nH]3)c(=Nc3ccc(F)cc3)oc2c1 returned GPR151 activ inactive, TEAD-YAP inh 76, MITF primary inactive and FBW7 act inactive.
For CN(C)c1ccc(/C=C2\N=C(c3ccccc3F)N(c3ccc(Br)cc3)C2=O)cc1 the results were GPR151 activ inactive, TEAD-YAP inh inactive, MITF primary inactive and FBW7 act inactive.
For N#Cc1ccccc1S(=O)(=O)NCC(=O)Nc1ccc2c(c1)OCO2 the results were GPR151 activ inactive, TEAD-YAP inh 44, MITF primary inactive and FBW7 act inactive.
For O=C(CSc1nc(=O)n(CCCO)c2c1CCCC2)N1CCN(c2ccccc2)CC1 the results were GPR151 activ inactive, TEAD-YAP inh inactive, MITF primary inactive and FBW7 act inactive.
Cc1ccc(-c2cccc3cnc(Nc4ccc(C(=O)NC5CC5)cc4)nc23)cn1 was read as GPR151 activ inactive, TEAD-YAP inh 64, MITF primary inactive and FBW7 act inactive.
Screening O=C1CCCC2=C1C(c1ccccc1)Nc1ccc(C(=O)c3ccccc3)cc1N2 (configuration not stated) returned GPR151 activ inactive, TEAD-YAP inh 35, MITF primary inactive and FBW7 act inactive.
For CSc1ccc(S(=O)(=O)N2CCN(c3cccc(Cl)c3)CC2)cc1 the results were GPR151 activ inactive, TEAD-YAP inh inactive, MITF primary inactive and FBW7 act inactive.
Screening O=C(CCCn1c(=O)c2cccn2c2ccccc21)NC1CCN(Cc2ccccc2)CC1 returned GPR151 activ inactive, TEAD-YAP inh inactive, MITF primary inactive and FBW7 act inactive.
Screening O=C1NC(=O)C(=Cc2ccc(OS(=O)(=O)c3ccc(Cl)cc3)cc2)C(=O)N1 returned GPR151 activ inactive, TEAD-YAP inh inactive, MITF primary inactive and FBW7 act inactive.
For CCOc1ccc(/C=N/NC(=O)c2ccccc2NC(=O)c2ccc(OC)cc2)cc1 the results were GPR151 activ inactive, TEAD-YAP inh 55, MITF primary inactive and FBW7 act inactive.
For O=S(=O)(c1ccc(F)cc1)N1CCN(C2CCCC2)CC1 the results were GPR151 activ inactive, TEAD-YAP inh inactive, MITF primary inactive and FBW7 act inactive.
For COc1c(/C=N/NC(=O)c2ccccc2)sc2ccccc12 the results were GPR151 activ inactive, TEAD-YAP inh inactive, MITF primary inactive and FBW7 act inactive.
Screening O=S(=O)(NN=C1CCCCC1)c1ccccc1 returned GPR151 activ inactive, TEAD-YAP inh inactive, MITF primary inactive and FBW7 act inactive.
Screening COc1ccc(-c2cnnc(NCCCn3ccnc3)n2)cc1 returned GPR151 activ inactive, TEAD-YAP inh 32, MITF primary inactive and FBW7 act inactive.
COc1cccc(C(=O)Nc2cc(OC)ccc2OC)c1 was read as GPR151 activ inactive, TEAD-YAP inh inactive, MITF primary inactive and FBW7 act inactive.
O=C(Cc1ccccc1)Nc1ccnn1C1CCN(Cc2ccccc2)CC1 was read as GPR151 activ inactive, TEAD-YAP inh inactive, MITF primary inactive and FBW7 act inactive.
`COc1ccc(/C=N/Nc2nc3ccccc3s2)cc1` gave GPR151 activ inactive, TEAD-YAP inh 34, MITF primary inactive and FBW7 act inactive.
For CCCCc1nc2c(o1)N=C(N)C1=C(OC)Nc3ccc(OC)cc3C12 (configuration not stated) the results were GPR151 activ inactive, TEAD-YAP inh inactive, MITF primary inactive and FBW7 act inactive.
For CCn1c(=O)cc(SCC(=O)NCc2cccs2)c2ccccc21 the results were GPR151 activ inactive, TEAD-YAP inh 43, MITF primary inactive and FBW7 act inactive.
Screening COc1ccc(OC)c(CN2CCN(C(=O)c3ccccc3)CC2)c1 returned GPR151 activ inactive, TEAD-YAP inh inactive, MITF primary inactive and FBW7 act inactive.
Cc1cccc(C)c1OCC(=O)N/N=C/c1ccccc1F was read as GPR151 activ inactive, TEAD-YAP inh 37, MITF primary inactive and FBW7 act inactive.
`COc1ccc(S(=O)(=O)N(CC(=O)NCc2ccccc2)c2ccc(Cl)cc2)cc1` gave GPR151 activ inactive, TEAD-YAP inh inactive, MITF primary inactive and FBW7 act inactive.
Screening Fc1ccc(C2=NNC(=NC3CC3)SC2)cc1F returned GPR151 activ inactive, TEAD-YAP inh 65, MITF primary inactive and FBW7 act inactive.
O=C(c1ccc(-c2ccccc2)cc1)n1cccn1 was read as GPR151 activ inactive, TEAD-YAP inh inactive, MITF primary inactive and FBW7 act inactive.
CS(=O)(=O)Nc1ccc(-c2cnc3cccc(Nc4cc(-c5ccccc5)ccn4)c3c2)cc1 was read as GPR151 activ inactive, TEAD-YAP inh inactive, MITF primary inactive and FBW7 act 2.4.
Screening CN(CC(=O)NCCc1ccc(Cl)cc1)S(=O)(=O)c1cnc[nH]1 returned GPR151 activ inactive, TEAD-YAP inh inactive, MITF primary inactive and FBW7 act inactive.
Screening CNC(=O)c1ccc2c(c1)N=C(C)c1cc(Cl)ccc1S2 returned GPR151 activ inactive, TEAD-YAP inh inactive, MITF primary inactive and FBW7 act inactive.
Screening COc1ccc(-c2cc(=O)oc3c(OC)c(OC)ccc23)cc1 returned GPR151 activ inactive, TEAD-YAP inh 55.6, MITF primary inactive and FBW7 act inactive.
Screening COc1ccc(-c2nc(Nc3ccc(NC(C)=O)cc3)c3ncn(-c4ccccc4)c3n2)cc1 returned GPR151 activ inactive, TEAD-YAP inh 41, MITF primary inactive and FBW7 act inactive.
NC(=O)NC(=O)COC(=O)c1oc2ccccc2c1COc1ccccc1 was read as GPR151 activ inactive, TEAD-YAP inh inactive, MITF primary inactive and FBW7 act inactive.
